Most compounds without a hit are left out; they make up all but 4.3% or so of the library.
Autofluor counter: flagged as autofluorescent in microsphere protease counterscreen | compound autofluorescence counterscreen, microsphere flow cytometry; stronger effect = higher value | fluorescence intensity (test concentration not listed) | 3.1% of 360,000 active | AID 624483; in the data active means fluorescence intensity above about 16000; inconclusive means no clear call, values can overlap the other calls
PfHsp40 rescue: restores yeast growth despite PfHsp40 toxicity. S. cerevisiae expressing PfHsp40, growth rescue, ATP luminescence. growth rescue, % at 12.5 µM. 0.68% of 340,000 active. AID 504582; in the data active means growth rescue above about 28%, passing the limit was not always enough; inconclusive means no clear call, values can overlap the other calls;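 further: yeast W303a lacking pdr1 and pdr3 grown in galactose medium; growth measured after three days at 30 °C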
MazF activator: MazEF (E. coli) toxin RNase activation. FAM/BHQ RNA-DNA oligo cleavage fluorescence, 5 h. activation, % at 20 µM. 0.32% of 350,000 active. AID 504720; in the data active means activation above about 50%
Anthrax LF prot: inhibitors of Bacillus anthracis lethal factor protease; P15917; multiplex microsphere protease cleavage assay, LF; inhibition, % at 10 µM; 0.12% of 360,000 active; in the data active means inhibition above about 30%; inconclusive means no clear call, values can overlap the other calls
BoNT F protease: blocks Botulinum neurotoxin F light chain protease. Multiplex microsphere protease cleavage assay, flow cytometry. inhibition, % at 10 µM. 0.22% of 360,000 active; in the data active means inhibition above about 35%, passing the limit was not always enough; inconclusive means no clear call, values can overlap the other calls
BoNT-A LC inh2: inhibitors of Botulinum neurotoxin A light chain protease; multiplex microsphere protease substrate cleavage, flow cytometry; inhibition, % at 10 µM; 0.17% of 360,000 active; in the data active means inhibition above about 30%; inconclusive means no clear call, values can overlap the other calls
BoNTA LC inh 1: inhibitors of Botulinum neurotoxin A light chain protease; shares compounds with BoNT F protease; multiplex microsphere protease assay, flow cytometry; inhibition, % at 10 µM; 3% of 720 active; in the data active means inhibition above about 32%
BoNT-F LC CP1: inhibitors of Botulinum neurotoxin F light chain protease. shares compounds with BoNT F protease. multiplex microsphere protease cleavage assay, flow cytometry. inhibition, % at 10 µM. 720 tested, under 10 active. AID 602140
Anthrax LF CP1: inhibitors of Bacillus anthracis lethal factor protease; inhibition, % at 10 µM; 720 tested, under 10 active; shares compounds with BoNT F protease; AID 602142; multiplex microsphere protease cleavage assay, LF
Large screens that a line does not name were inactive (follow-up assays come after a bar, where shown). Unless noted, how the calls were made is not given here.

CCC(C)(C)n1nnnc1C(c1cc2cc(C)cc(C)c2[nH]c1=O)N1CCN(C(=O)c2ccco2)CC1 (stereo unspecified)	none | BoNTA LC inh 1 inactive | BoNT-F LC CP1 inactive | Anthrax LF CP1 inactive
CCc1nc2scc(-c3ccc(C)cc3)c2c(=O)n1N	none
CCCCC1(c2ccc(F)cc2)NC(=O)N(CC(=O)Nc2ccc(N3CCOCC3)cc2)C1=O (stereo unspecified)	none
CCN1C(=O)C(CC(=O)Nc2ccc(OC)cc2)N(Cc2cccnc2)C1=S (stereo unspecified)	none
Oc1ccc(Br)cc1C=Nc1ccc2c3c(cccc13)CC2	BoNT-A LC inh2 33 | BoNTA LC inh 1 inactive | BoNT-F LC CP1 inactive | Anthrax LF CP1 inactive
Cc1ccc(N2CC(O)Cn3c2nc2c3c(=O)[nH]c(=O)n2C)cc1 (stereo unspecified)	BoNT F protease inconclusive
CCOC(=O)CSc1nc2sc3c(c2c(=O)n1-c1ccc(OC)cc1)CCN(C)C3	BoNT F protease inconclusive, BoNT-A LC inh2 42 | BoNTA LC inh 1 inactive | BoNT-F LC CP1 inactive | Anthrax LF CP1 inactive
COC(=O)CCSc1cc([N+](=O)[O-])cc2c1c(C1OCCO1)nn2-c1ccccc1	BoNT-A LC inh2 32.9 | BoNTA LC inh 1 inactive | BoNT-F LC CP1 inactive | Anthrax LF CP1 inactive
CC1CCCC(C)N1C(=O)COC(=O)c1nn(C)c(=O)c2ccccc12 (stereo unspecified)	none
Cc1cc(C)cc(N2C(=O)NC(=O)/C(=C\c3cccn3-c3ccccc3)C2=O)c1	Anthrax LF prot 31, BoNT F protease 68 | BoNTA LC inh 1 inactive | BoNT-F LC CP1 inactive | Anthrax LF CP1 inactive
Cc1cc(C)n(C(=O)c2c([N+](=O)[O-])cnn2C)n1	none
CCOC(=O)c1cnn(CCOC(=O)C(C)(C)C)c1NC(=O)C(C)(C)C	BoNT F protease 43, BoNT-A LC inh2 36 | BoNTA LC inh 1 inactive | BoNT-F LC CP1 inactive | Anthrax LF CP1 inactive
O=C1CC(N2CCN(c3ccc(Cl)cc3)CC2)C(=O)N1c1ccc(F)cc1 (stereo unspecified)	BoNT F protease 56.5 | BoNTA LC inh 1 inactive | BoNT-F LC CP1 inactive | Anthrax LF CP1 inactive
CCCCN(C=O)c1c(CC)nc2c(OCCOc3ccc(F)cc3)cccn12	none (no result: PfHsp40 rescue, MazF activator)
N#Cc1cccc(C(c2nnnn2C2CCCC2)N2CCCCCC2)c1 (stereo unspecified)	none | BoNTA LC inh 1 inactive | BoNT-F LC CP1 inactive | Anthrax LF CP1 inactive
COc1ccccc1CNC(=O)COC(=O)c1nc(Cl)ccc1Cl	none
COc1ccccc1N1CCN(S(=O)(=O)CCNC(=O)C2CCCCC2)CC1	none
NS(=O)(=O)c1ccc(NC(NC(=O)c2cccnc2)C(Cl)(Cl)Cl)cc1 (stereo unspecified)	BoNT F protease inconclusive
Nc1nc2ccccc2nc1N1CCCC1	BoNT F protease 41.5, BoNT-A LC inh2 31.6 | BoNTA LC inh 1 inactive | BoNT-F LC CP1 inactive | Anthrax LF CP1 inactive
Cc1ccc(Cc2nc(-c3cccnc3)no2)cc1	none
COc1ccc(CCNC(=O)CCCc2ccccc2)cc1OC	BoNT F protease 35 | BoNTA LC inh 1 inactive | BoNT-F LC CP1 inactive | Anthrax LF CP1 inactive
CCCc1cc(=O)[nH]c(SCC(N)=O)n1	BoNT F protease inconclusive
CCN(Cc1ccccc1)C(c1cc2ccc(C)cc2[nH]c1=O)c1nnnn1CCOC (stereo unspecified)	Autofluor counter inconclusive, Anthrax LF prot inconclusive, BoNT-A LC inh2 inconclusive | BoNTA LC inh 1 inactive | BoNT-F LC CP1 inactive | Anthrax LF CP1 inactive
COCCNC(=O)c1ccc(CS(=O)(=O)c2cccc(C(F)(F)F)c2)o1	none
COc1ccc(Cn2nnnc2C(c2cc3cc(C)ccc3[nH]c2=O)N2CCOCC2)cc1 (stereo unspecified)	Autofluor counter 22468 | BoNTA LC inh 1 inactive | BoNT-F LC CP1 inactive | Anthrax LF CP1 inactive
Cc1nn(Cc2ccccc2)c(C)c1NC(=O)c1cc2nc(-c3ccco3)cc(C(F)(F)F)n2n1	none (no result: Autofluor counter, Anthrax LF prot, BoNT F protease, BoNT-A LC inh2) | BoNTA LC inh 1 inactive | BoNT-F LC CP1 inactive | Anthrax LF CP1 inactive
CSc1c(CC(=O)Nc2ccccc2)n(Cc2ccccc2)c2ccccc12	none
Cc1cccc(C)c1NC(=O)CSc1nnnn1C	none
CNc1cc(C)c(C#N)c2nc3ccccc3n12	Anthrax LF prot 32 | BoNTA LC inh 1 inactive | BoNT-F LC CP1 inactive | Anthrax LF CP1 inactive
Nc1ccccc1NC1CCCCC1	BoNT-A LC inh2 74 | BoNTA LC inh 1 inactive | BoNT-F LC CP1 inactive | Anthrax LF CP1 inactive
O=C(Cc1ccccc1)c1ccc(Cl)cc1	Anthrax LF prot 30.2, BoNT F protease inconclusive, BoNT-A LC inh2 inconclusive | BoNTA LC inh 1 inactive | BoNT-F LC CP1 inactive | Anthrax LF CP1 inactive
O=C(CCO)c1ccc(O)cc1	none
COc1ccc(C(=O)NCC2CCCO2)cc1 (stereo unspecified)	BoNT F protease 36 | BoNTA LC inh 1 inactive | BoNT-F LC CP1 inactive | Anthrax LF CP1 inactive
COc1ccc(OCC(=O)Nc2ccc(N3CCOCC3)c(Cl)c2)cc1	none
CCc1ccc(-c2cc(C(F)(F)F)n3nc(C(=O)Nc4c(C)nn(Cc5ccccc5C)c4C)cc3n2)s1	Autofluor counter 19939, Anthrax LF prot 30.5 | BoNTA LC inh 1 inactive | BoNT-F LC CP1 inactive | Anthrax LF CP1 inactive
CCc1nnc(NC(=O)COc2ccccc2[N+](=O)[O-])s1	Anthrax LF prot 30, BoNT F protease inconclusive | BoNTA LC inh 1 inactive | BoNT-F LC CP1 inactive | Anthrax LF CP1 inactive
Cc1nc2nc(CSc3ccc(Cl)cc3)cc(=O)n2[nH]1	BoNT F protease 79.4 | BoNTA LC inh 1 inactive | BoNT-F LC CP1 inactive | Anthrax LF CP1 inactive
CC(Oc1ccc2c(-c3ccccc3)cc(=O)oc2c1)C(=O)NCC(O)c1ccccc1 (stereo unspecified)	none
Cc1cc(C)n2nc(C(=O)Nc3c(C)nn(Cc4ccc(F)cc4)c3C)cc2n1	none | BoNTA LC inh 1 inactive | BoNT-F LC CP1 inactive | Anthrax LF CP1 inactive
CC1(C)Cc2c(sc(NC(=O)C(=O)NCCCN3CCOCC3)c2C#N)CO1	none
CCN(CC)C(=O)c1sc2nc(-c3cccs3)cc(-c3ccc(Cl)cc3)c2c1N	Anthrax LF prot 39.0, BoNT-A LC inh2 53.4 | BoNTA LC inh 1 inactive | BoNT-F LC CP1 inactive | Anthrax LF CP1 inactive
COc1cccc(NC(=O)c2oc3ccccc3c2NC(C)=O)c1	none
COc1ccccc1NC(=O)c1sc2nc(Cc3ccccc3)cc(C(F)(F)F)c2c1N	BoNT-A LC inh2 30.2 | BoNTA LC inh 1 inactive | BoNT-F LC CP1 inactive | Anthrax LF CP1 inactive
COc1cccc(N2CC(O)Cn3c2nc2c3c(=O)[nH]c(=O)n2C)c1 (stereo unspecified)	BoNT F protease 40.8 | BoNTA LC inh 1 inactive | BoNT-F LC CP1 inactive | Anthrax LF CP1 inactive

Source: PubChem BioAssay
